Cruzain noTriton = blocks cruzain activity in detergent-free assay. Potency, µM, without a hit: max response, negative = inhibition, most hits filed as inhibitors. purified cruzain, Z-FR-AMC fluorescence, no detergent. 2.3% of 200,000 active. P25779;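 note: plate controls were enzyme without inhibitor for no effect and buffer without enzyme for full effect; nearly all actives have a fitted effect of over 40% in size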
Target sequence (P25779 123-467 limits assumed): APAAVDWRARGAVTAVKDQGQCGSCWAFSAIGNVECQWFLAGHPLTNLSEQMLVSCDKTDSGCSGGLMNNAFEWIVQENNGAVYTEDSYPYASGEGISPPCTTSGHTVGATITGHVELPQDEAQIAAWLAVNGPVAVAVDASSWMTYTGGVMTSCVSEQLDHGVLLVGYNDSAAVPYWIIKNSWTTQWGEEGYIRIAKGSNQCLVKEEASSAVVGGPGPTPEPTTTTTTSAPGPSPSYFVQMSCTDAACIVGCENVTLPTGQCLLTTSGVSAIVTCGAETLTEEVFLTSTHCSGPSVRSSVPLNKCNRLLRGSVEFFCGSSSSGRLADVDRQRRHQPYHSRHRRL
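Purified cruzain at 1.5 nM, pre-incubated 15 min with compound at room temperature in 100 mM sodium acetate pH 5.5, 5 mM DTT, 0.00005% Triton X-100. Reaction started with 2 uM Z-FR-AMC; AMC fluorescence increase over 60 s gives rate.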
Cruzain Triton = inhibitors of Trypanosoma cruzi cruzain with detergent. Potency, µM, without a hit: max response, negative = inhibition, usual class: inhibitors. purified cruzain, Z-FR-AMC fluorescence, 0.01% Triton. P25779. 0.43% of 200,000 active;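 note: plate controls were neutral wells for no effect and buffer without enzyme for full effect; nearly all actives have a fitted effect of over 40% in size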
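Purified cruzain (1.5 nM final) was preincubated with compounds for 15 min at room temperature in 100 mM sodium acetate pH 5.5, 5 mM DTT, 0.01% Triton X-100. Reaction started with 2 uM Z-FR-AMC; AMC fluorescence change over 60 s gave activity.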
* marks the source's active call; other numbers are inactive results; ? = inconclusive; ! = not active in a repeat. A selection: hits, their analogues and other compounds. The true share with any hit is near 2.4%. Calls come from the whole dose curve; as a rule, active = well fitted curve in the direction sought with a large enough effect; inconclusive = small, poorly fitted or top-dose-only effect, or another doubt; inactive = no such curve, though single readings can be large; an effect the other way counts as inactive or inconclusive. Potency is the fitted concentration of half-maximal effect.

SMILES	Cruzain noTriton	Cruzain Triton
CCc1cc2cc(C)ccc2nc1SCC(=O)Nc1cc(C)on1	-12.1%	1.6%
COc1cccc(NC(=O)Cn2nnc(-c3nc(-c4ccccc4)no3)c2N)c1	?	-1.5%
Cc1ccc(NC(=O)CCCn2c(=O)c3cccn3c3ccccc32)c(C)c1	3.7%	-7.1%
Cc1ccc(Nc2nc(-c3sc(NC(=O)c4ccco4)nc3C)cs2)cc1	-25.7%	2.7%
COC(=O)c1c(NC(=O)c2c(C)noc2C)sc2c1CCCCCC2	-3.9%	5.4%
Cc1ccc(C2C(C#N)=C(N)Oc3n[nH]c(-c4cccs4)c32)cc1 (configuration not stated)	31.6µM*	-1.9%
COc1ccc2c(c1)c1c(c(=O)n(-c3ccc(C)cc3)c(=O)n1CC(=O)N1CCCC1)n2C	2.6%	-1.5%
Cc1ccc(C(=O)COC(=O)C(Cc2c[nH]c3ccccc23)NC(=O)c2ccc(C(C)(C)C)cc2)cc1 (configuration not stated)	10µM*	2.0%
CCOC(=O)/C=c1\s/c(=C\c2ccc(C)cc2)c(=O)n1CC(=O)NCc1ccco1	15.8µM*	-1.0%
CCOC(=O)c1cnc(-n2nc(C)cc2C)nc1NNc1nc(-c2ccccc2)cc(-c2ccccc2)n1	20µM*	-0.8%
Cc1ccc(CCNC(=O)c2cc3ccccn3n2)cc1	-7.6%	-2.3%
CCN(C(=O)c1nn(C)c2c1CSc1ccccc1-2)c1cccc(C)c1	4.4%	8.5%
O=C(OCC(=O)N1CCc2ccccc2C1)c1ccc(N2CCOCC2)c([N+](=O)[O-])c1	4.5%	-6.9%
COc1ccc(C2=CSC3=C(C(=O)c4cccc(S(=O)(=O)N(C)C)c4)CCN23)cc1	25.1µM*	-7.6%
O=C(CSc1nc(-c2ccccc2)nc2c1Cc1ccccc1O2)Nc1ccccc1	25.1µM*	9.1%
COc1cc2ccc(=O)oc2cc1O	31.6µM*	25.1µM*!
COc1cc2cc(CNc3ccccc3)c(=O)n(CC(=O)Nc3cc(C)cc(C)c3)c2cc1OC	16.0%	-3.7%
Cc1ccc(C)c(NC(=O)Nc2cc3c(cc2N2CCCCC2)n(C)c(=O)n3C)c1	25.0%	-9.2%
CCc1ccc(NC(=O)C(C)Oc2nnc(-c3cccs3)c(-c3cccs3)n2)cc1 (configuration not stated)	20µM*	2.7%
CCOc1ccccc1NC(=O)Nc1cc(C(=O)NCc2ccc(C)cc2)ccc1N1CCCC1	-4.1%	-2.1%
COc1ccc(-n2cc(C(=O)NCCc3ccc(C)cc3)c3ccccc3c2=O)cc1	25.1µM*	-4.9%
Cc1ccn2c(=O)c(C(=O)NCCc3ccccc3)c(O)nc2c1	-1.9%	0.9%
CCOC(=O)c1sc(NC(=O)CSc2nc3c(c(=O)n2-c2ccc(F)cc2)SCC3)c(C(=O)OCC)c1C	25.1µM*	-2.7%
CNC(=O)CN1C(=O)COc2ccc(S(=O)(=O)N3CCC(C)CC3)cc21	-5.0%	0.3%
Cc1nc(NC(=O)c2ccc(Cl)cc2)sc1-c1csc(Nc2cccc(F)c2)n1	10µM*	8.8%
SMILES	Cruzain noTriton	Cruzain Triton
Cc1cc(C)cc(N2CCn3c2nc2c3c(=O)n(CCc3ccccc3)c(=O)n2C)c1	?	-3.1%
Cc1ccc(CCC(=O)Nc2ncc(Cc3cccc(Cl)c3Cl)s2)o1	12.6µM*	0.7%
COc1ccc(C2CC(=O)N3CN(C4CCCCC4)CSC3=C2C#N)cc1 (configuration not stated)	12.0%	20µM*
CCOC(=O)N1CCN(C(=O)CSc2nc3c(cnn3-c3ccccc3)c(=O)[nH]2)CC1	2.6%	0.1%
Cc1nc(NC(=O)c2ccc([N+](=O)[O-])cc2Cl)sc1C(=O)N(C)C	-13.6%	15.8µM*
CCCCN1CC(c2nc3ccccc3n2CCCCOc2cc(C)ccc2C)CC1=O (configuration not stated)	-8.8%	2.7%
Cc1ccc(NC(=S)NC(=O)c2ccc(-c3ccc(Cl)cc3)o2)c(O)c1	-25.6%	0.2%
O=C(Nc1nc(-c2ccccc2)cs1)c1cccnc1	-7.0%	3.3%
CCc1ccc(NC(=O)c2cccc(N3CCCS3(=O)=O)c2)cc1	3.2%	-2.2%
CCCOc1ccc(-c2nn(-c3ccccc3)cc2/C=C2\SC(N)=NC2=O)cc1C	12.6µM*	-4.7%
CCOC(=O)c1ccc(-c2ccc(C3Nc4ccccc4C(=O)N3O)o2)cc1 (configuration not stated)	?	-15.0%
Cc1ccc2c(CC(=O)N3CCN(c4cccc(Cl)c4)CC3)coc2c1	-11.2%	-19.3%
Cc1ccc(NC(=S)NC(=O)c2ccc(F)cc2)cc1S(=O)(=O)Nc1ccccc1Cl	?	-5.2%
C=CCNC(=O)c1ccc2nc(-c3ccccc3)c(-c3ccccc3)nc2c1	8.3%	-0.7%
O=C(NCc1ccc(Cl)cc1)c1cc(S(=O)(=O)N2CCCCC2)c[nH]1	20µM*	?
CCOC(=O)CSc1nc(-c2ccc(OC)cc2)cc(C(F)(F)F)c1C#N	-3.2%	-3.0%
CCN=C(Nc1ccc2c(c1)OCO2)SC1CC(=O)N(c2ccccc2F)C1=O (configuration not stated)	-7.5%	-4.1%
Cc1ccc(O)c(/C=N/NC(=O)C2=NNC(c3ccccc3)(c3ccccc3)C2)c1	12.6µM*	-15.3%
O=C(CSc1nnc(-c2c[nH]c3ccccc23)o1)N(Cc1ccccc1)c1ccc(F)cc1	12.6µM*	-5.5%
CCCNc1nc(N2CCOCC2)nc(N2CCOCC2)n1	3.7%	2.7%
O=C(CSc1nc2c([nH]c3ccccc32)c(=O)n1-c1ccc(F)cc1)Nc1ccc2c(c1)OCO2	1.3%	-1.3%
CCOc1ccc(OCC(=O)NCCc2nc3ccccc3[nH]2)cc1	0.794µM*	5.01µM*
CCOCCOC(=O)c1[nH]c2c(c1C)C(=O)CC(c1ccc(N(C)C)cc1)C2 (configuration not stated)	9.5%	-2.2%
O=C(CCc1nc(-c2ccccc2F)no1)Nc1cccc(C(F)(F)F)c1	-2.9%	-11.8%
Cc1ccc(Nc2nc(-c3ccc(S(=O)(=O)N4CCCC4)cc3)cs2)cc1C	12.6µM*	3.7%
SMILES	Cruzain noTriton	Cruzain Triton
Cc1ccc2cc3cc(C(=O)N(C)c4ccccc4C)oc3nc2c1	1.9%	-11.3%
COc1ccc(CC(=O)Nc2nc(-c3cccc([N+](=O)[O-])c3)cs2)cc1	20µM*	1.1%
CCC(C(=O)NC1CCCC1)N(C(=O)Cn1nnc(-c2cccs2)n1)c1cnc2ccccc2c1 (configuration not stated)	6.8%	0.3%
Cc1nc(NC(=S)NC(=O)COc2ccc(Cl)cc2)ccc1Br	?	0.5%
O=C(COC(=O)[C@H](Cc1ccccc1)NC(=O)c1ccco1)NC(c1ccccc1)c1ccccc1	5.0%	-6.5%
C=CCC(C)(O)CCc1ccccc1 (configuration not stated)	-6.1%	3.6%
CC(=O)NC(Cc1c[nH]c2ccccc12)C(=O)OCC(=O)Nc1cc(C)on1 (configuration not stated)	-1.1%	-1.5%
COc1ccccc1CNc1nc(-c2ccco2)nn1C(=O)c1ccccc1[N+](=O)[O-]	?	-4.1%
c1ccc(CCN2CCOCC2)nc1	6.6%	-0.2%
COc1ccc(CNc2cc(-c3ccccc3C)ncn2)c(OC)c1	-0.3%	3.6%
CC(C)OCCCNC(=O)c1cc2c(-c3ccc(Cl)cc3)nn(C)c2s1	?	-5.4%
COc1ccc(/C=N/NC(=S)Nc2ccccc2[N+](=O)[O-])cc1O	-9.0%	-7.6%
COc1ccc(C2Nc3ccccc3C(=O)N2Cc2ccco2)cc1COc1ccc([N+](=O)[O-])cc1 (configuration not stated)	?	0.3%
COc1ccc(-c2cc(-c3cccs3)c(C#N)c(SCC(=O)NCc3ccccc3)n2)cc1	7.94µM*	4.1%
CCOC(=O)/C=c1\s/c(=C\c2ccc(-c3ccccc3)cc2)c(=O)n1CC(=O)NCc1ccc2c(c1)OCO2	2.51µM*	-3.4%
